Results published in PubChem BioAssay AID588683 (Broad Institute, 2011).
Measured potencies and affinities stand elsewhere.

These compounds were tested against Kelch-like ECH-associated protein 1 (Homo sapiens) + Nuclear factor erythroid 2-related factor 2 (Homo sapiens) (UniProt Q14145+Q16236) (assay: disruptors of Keap1 binding to Nrf2 peptide – biochemical, fluorescence polarization, cherry-picked samples, dose response (AID 588683;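 further: Kelch domain of Keap1 binding a fluorescein-labelled 9mer Nrf2 peptide; more negative means stronger inhibition of peptide binding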)). Settings: plate reader; series mostly up to 26 µM; activity change, negative = inhibition: at the top concentration; call rule not given here.
Chain of Kelch-like ECH-associated protein 1 (Homo sapiens) + Nuclear factor erythroid 2-related factor 2 (Homo sapiens) (Q14145 whole entry, looked up, the tested form may be a part): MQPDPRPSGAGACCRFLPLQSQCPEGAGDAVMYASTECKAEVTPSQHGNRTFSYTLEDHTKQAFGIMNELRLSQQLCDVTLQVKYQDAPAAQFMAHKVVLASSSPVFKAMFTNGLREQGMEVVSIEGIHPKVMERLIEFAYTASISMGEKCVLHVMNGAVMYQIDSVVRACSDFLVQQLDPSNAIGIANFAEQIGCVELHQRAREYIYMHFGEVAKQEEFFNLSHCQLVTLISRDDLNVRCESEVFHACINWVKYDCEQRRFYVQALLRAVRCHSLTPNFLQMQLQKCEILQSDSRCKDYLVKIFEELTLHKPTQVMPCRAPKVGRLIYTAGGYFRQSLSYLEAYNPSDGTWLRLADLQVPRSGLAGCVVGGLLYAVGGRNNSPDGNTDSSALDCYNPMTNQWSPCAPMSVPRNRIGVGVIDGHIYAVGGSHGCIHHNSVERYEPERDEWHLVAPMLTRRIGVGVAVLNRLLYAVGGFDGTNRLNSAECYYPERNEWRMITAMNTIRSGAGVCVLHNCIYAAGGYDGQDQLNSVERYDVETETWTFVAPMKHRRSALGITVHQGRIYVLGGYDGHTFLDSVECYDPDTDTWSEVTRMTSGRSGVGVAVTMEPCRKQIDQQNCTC
Chain of Kelch-like ECH-associated protein 1 (Homo sapiens) + Nuclear factor erythroid 2-related factor 2 (Homo sapiens) (Q16236 whole entry, looked up, the tested form may be a part): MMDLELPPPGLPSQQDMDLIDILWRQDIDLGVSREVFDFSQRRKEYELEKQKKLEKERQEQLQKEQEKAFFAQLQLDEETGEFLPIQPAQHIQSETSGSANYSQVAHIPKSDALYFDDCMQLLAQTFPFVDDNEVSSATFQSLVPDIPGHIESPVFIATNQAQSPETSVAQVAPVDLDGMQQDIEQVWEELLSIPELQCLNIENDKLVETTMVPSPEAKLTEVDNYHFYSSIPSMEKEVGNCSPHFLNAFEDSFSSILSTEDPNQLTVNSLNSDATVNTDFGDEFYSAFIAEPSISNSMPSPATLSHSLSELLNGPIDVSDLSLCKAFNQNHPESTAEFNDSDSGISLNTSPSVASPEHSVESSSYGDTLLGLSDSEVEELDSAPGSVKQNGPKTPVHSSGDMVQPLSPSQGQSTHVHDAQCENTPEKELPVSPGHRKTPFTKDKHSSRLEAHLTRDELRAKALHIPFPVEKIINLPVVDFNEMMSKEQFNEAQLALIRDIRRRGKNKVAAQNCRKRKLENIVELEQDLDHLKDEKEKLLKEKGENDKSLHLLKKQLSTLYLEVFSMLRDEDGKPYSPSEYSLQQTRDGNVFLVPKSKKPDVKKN

Activity change, negative = inhibition, inactive:
Cc1ccc(-c2nc3sc(C#N)c(N)n3c(=O)c2C#N)cc1 64.5%, CC(=O)c1ccc2c(c1)C1C=CCC1C(C(=O)O)N2 (stereo not drawn) -4.16%, O=C(CN1CCN(C(=O)CNC(=O)c2ccc3c(c2)OCO3)CC1)Nc1ccc(F)cc1 -6.38%, O=C(NNS(=O)(=O)c1ccc(F)cc1)c1ccc(O)cc1 -13.2%, Cc1nc(-c2ccc(S(=O)(=O)N3CCCN(CCc4ccccc4)CC3)s2)cs1 -12.4%, CCOc1ccc(C(=O)COC(=O)c2nn(CC)c(=O)c3ccccc23)cc1 -7.02%, COc1cc(NC(=O)CSc2nc3cc(C)ccc3cc2C)c(C(=O)O)cc1OC -2.64%, C=CCn1c(=O)/c(=C/c2ccsc2)s/c1=C(\C#N)C(=O)NCCN1CCOCC1 -7.84%, Cc1nnc(NC(=O)c2ccc3c(c2)NC(=O)CS3)s1 -3.13%, O=S(=O)(Nc1ncccn1)c1ccc(NC(=S)NCc2cccnc2)cc1 -14.6%, C=CCn1c(O)c(CN2CCOCC2)c(C)c(C#N)c1=O -13.2%, Cc1ccc(C(=O)N/C(=C\c2ccc(-c3ccccc3[N+](=O)[O-])o2)C(=O)NCCCN(C)C)cc1 -4.73%, OC(Cc1ccncc1)(c1ccccc1)c1ccccc1 -9.67%, CNc1nnc(SCC(=O)c2cc(C)n(C3CC3)c2C)s1 18.2%, O=c1ccc2cc3c4c(c2o1)CCCN4CCC3 -45.4%, Cc1ccc(C(=O)NNC(=O)c2n[nH]c(=O)c3ccccc23)cc1C -2.74%, CN(CCOc1ccc(CC2SC(=O)NC2=O)cc1)c1ccccn1 (stereo not drawn) -5.31%, Cc1ccc2oc(=O)c3cnn(CC(=O)NCCC(C)C)c3c2c1 -7.73%
